Screens from PubChem.
KLK7 zymogen act: activators of human kallikrein-7 zymogen; P49862; purified proKLK7, EDANS-DABCYL substrate fluorescence; 100% is mature enzyme control, 0% vehicle; activation, % at 7 µM; 0.9% of 370,000 active; AID 652039;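 active means activation above the mean of all tested compounds plus 3 SD, computed per campaign excluding outliers beyond control limits, cut at about 13% in these data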
Target sequence (P49862 whole entry, looked up): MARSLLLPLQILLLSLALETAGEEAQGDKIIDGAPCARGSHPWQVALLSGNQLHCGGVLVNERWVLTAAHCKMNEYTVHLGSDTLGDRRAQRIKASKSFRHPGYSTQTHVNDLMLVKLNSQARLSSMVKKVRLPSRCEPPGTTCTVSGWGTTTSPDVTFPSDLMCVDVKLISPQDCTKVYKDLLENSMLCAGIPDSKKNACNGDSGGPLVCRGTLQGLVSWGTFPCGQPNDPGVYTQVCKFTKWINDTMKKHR
ADAM17 inh: ADAM17 inhibition, QFRET primary screen | P78536 | 0.83% of 370,000 active | recombinant ADAM17, EDANS/DABCYL FRET peptide cleavage | inhibition, % at 6.95 µM;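 active means inhibition above the mean of compounds lying between control limits plus 3 SD, set per campaign, cut at about 8.5% in these data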;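 further: 0% = DMSO-only wells as the low control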
NPR2 activator: GC-B (human) receptor activation; P20594; HEK293-GC-B cells, CNP EC30, cGMP TR-FRET; 0% at EC30 CNP, 100% saturating CNP; activation, % at 10 µM; 0.11% of 370,000 active; AID 1920062;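 active means activation at 10 µM reaching about 35% in either raw or pattern-adjusted values, limit read from the data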
NPR1 activator: GC-A (human) enzyme activation; HEK293 GC-A cells, cGMP TR-FRET, EC30 ANP; 0% at EC30 ANP, 100% saturating ANP; activation, % at 10 µM; 0.14% of 370,000 active; in the data active means activation above about 40%
ADAM10 inh: ADAM10 inhibition, QFRET primary screen | recombinant ADAM10, EDANS/DABCYL FRET peptide cleavage, 3 h | inhibition, % at 7 µM | 0.62% of 370,000 active;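 active means inhibition above a per-campaign cutoff equal to the mean of compounds falling between control-based bounds plus 3 SD, cut at about 20% in these data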;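 further: 0% = DMSO wells while the 100% control is not disclosed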
proKLK7 act conf: proKLK7 activation, confirmation; purified proKLK7, EDANS-DABCYL substrate fluorescence; scaled: vehicle 0, mature enzyme 100; activation, % at 7 µM; shares compounds with KLK7 zymogen act; AID 686949; 68% of 3,200 active;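 active means activation, as change over the incubation, above the mean of all tested compounds plus 3 SD, cut at about 13% in these data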
EDANS interfere: counter-screen for kallikrein-7 activators: EDANS-DABCYL optical interference. shares compounds with KLK7 zymogen act. EDANS-DABCYL substrate fluorescence interference, no enzyme, 4 h; solvent 0%, active enzyme control 100%. activation, % at 7 µM. 80% of 3,200 active. AID 686952;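 active means activation above the all-compound mean plus 3 SD, ignoring values outside control-based bounds, cut at about 4.8% in these data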;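 further: value is the 4 h activation minus the activation read at time zero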
K7 EDANS ctr: counter-screen for kallikrein-7 activators: EDANS-DABCYL interference, dose response. shares compounds with KLK7 zymogen act. EDANS-DABCYL peptide fluorescence interference, no enzyme. EC50, µM. 20% of 250 active. AID 720493;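 active means compounds that raise the fluorescence signal in this interference counterscreen, with EC50 at or below 10 µM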;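 further: intact quenched peptide substrate alone read at 355 nm excitation and 520 nm emission; signal is fluorescence gain from T0 to T4 after four hours at room temperature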
Numbers without * were called inactive; i = inactive; x = no result shown. An excerpt weighted towards active compounds, which were near 2.2% of everything screened.

SMILES	KLK7 zymogen act	ADAM17 inh	NPR2 activator	NPR1 activator	ADAM10 inh	proKLK7 act conf	EDANS interfere	others
CCOC(=O)c1c(C)[nH]c(C(=O)OCc2ccc(C)cc2)c1C	-0.1	6.9	2.3	3.4	9.7	x	x
Cc1ccccc1C=Nc1ccccc1C(N)=O	18.0*	-318.8	-0.1	0.2	i	28.0*	28.5*
COC(=O)[C@]12C[C@H](CC(=O)NCc3ccccc3)C(=O)N(Cc3ccc4c(c3)OCO4)C1=C[C@H](C(C)(C)C)O[C@@H]2C	0.7	6.1	-1.9	-3.2	14.4	x	x
COc1ccc(C2Nc3ccccc3C(=O)N2c2ccc(C)cc2)cc1Cn1nnc2ccccc21 (configuration not stated)	-0.2	-8.6	-7.0	-0.6	-23.7	x	x
CN(C)CCCn1c(N)c(S(=O)(=O)c2ccccc2)c2nc3ccccc3nc21	68.6*	i	-8.0	-4.3	i	-35.0	-48.2
COCCNC(=O)/C(C#N)=C/c1c(N2CCN(c3ccc(OC)cc3)CC2)nc2c(C)cccn2c1=O	14.9*	-466.7	1.3	5.2	i	13.7*	10.7*	K7 EDANS ctr=>69.5
O=Cc1c(Nc2cccc(C(F)(F)F)c2)nc2ccccn2c1=O	1.2	-5.1	3.9	1.8	-3.0	x	x
COc1ccc(/C=C/C(=O)NC(=S)Nc2ccccc2)cc1OC	-1.4	-8.6	-0.1	3.0	-2.1	x	x
COc1cccc(C2Nc3ccc4ccccc4c3C3=C2C(=O)CC(C)(C)C3)c1OCC(=O)O (configuration not stated)	26.3*	i	1.1	-1.4	i	10.7	5.4*
Cc1cccn2c(=O)c(/C=C(\C#N)C(N)=O)c(Oc3ccccc3)nc12	15.3*	-39.6	-6.6	3.5	-117.5	-8.5	-8.6
CC(C)C[C@H]1COc2cccc(N3CCSCC3)c2S(=O)(=O)N1C	0.1	-2.7	-6.0	-1.8	1.4	x	x
COc1ccc(CC(=O)NNC(=O)CSc2nnc(Cc3ccc(OC)cc3)n2-c2ccccc2)cc1	0.2	0.4	-1.1	2.0	1.1	x	x
COC(=O)[C@]12C[C@H](CC(=O)NCCC(C)C)C(=O)N(CCC3=CCCCC3)C1=C[C@H](C(C)C)O[C@@H]2C1CC1	-0.5	-0.7	-3.7	-3.8	-4.0	x	x
CC(=O)Oc1cc2oc(=O)c3c(c2cc1Cl)CCC3	73.6*	i	0.5	7.1	i	339.7*	402.6*
CC1(C)CC(=O)C2=C(C1)c1c(ccc3ccccc13)NC2c1ccc(OCC(=O)O)cc1 (configuration not stated)	36.1*	i	3.8	-1.7	i	23.2*	18.1*	K7 EDANS ctr=>23.2
COc1ccc(C(O)c2ncc(-c3cccc(C(F)(F)F)c3)[nH]2)cc1F (configuration not stated)	-0.3	4.1	-0.5	-1.6	6.0	x	x
O=C(NCc1ccco1)c1nc2nc(-c3cccs3)cc(C(F)(F)F)n2n1	56.3*	i	-2.4	-2.8	i	61.0*	68.4*
CN(Cc1ccc(F)cc1)C(=O)CN1C(=O)C2(OCCCO2)c2ccccc21	0.1	-1.6	-4.4	-0.9	-3.7	x	x
CCOC(=O)c1cccc(-c2cc(C(C)=O)c3n(c2=O)CCC3)c1	-0.6	-2.7	-0.1	-1.9	-8.3	x	x
Cc1ccccc1Oc1cc(NC(=O)CCCn2nc(C)c([N+](=O)[O-])c2C)cc([N+](=O)[O-])c1	-0.1	8.3	-4.3	-6.5	19.0	x	x
c1ccc(Nc2nc3ccccc3n3nnnc23)cc1	19.5*	-6.9	-4.0	-5.0	-35.9	2.4	46.2*
O=C(OCc1cn(Cc2ccc(Cl)cc2)nn1)N1CCOCC1	0.6	-3.4	-1.8	0.1	-3.2	x	x
CN(C)CCCNc1oc(-c2cccc(Cl)c2)nc1C#N	51.3*	-252.7	1.3	-1.0	i	17.3*	26.0*
O=c1c2cc(N3CCOCC3)ccc2[nH]c(=S)n1Cc1ccco1	27.9*	-27.2	0.0	5.1	-85.3	16.8*	17.5*
Oc1ccc2ccccc2c1/C=N/Nc1ccccc1	-1.1	2.4	2.9	-1.7	-1.8	x	x
SMILES	KLK7 zymogen act	ADAM17 inh	NPR2 activator	NPR1 activator	ADAM10 inh	proKLK7 act conf	EDANS interfere	others
CC(C)(C)OC(=O)NCc1cc(F)ccc1/C=C/S(=O)(=O)NCc1ccccc1	-0.2	-0.1	-2.8	-3.6	0.7	x	x
C[C@H]1CCCCO[C@@H](CN(C)S(=O)(=O)c2ccc(F)cc2)[C@@H](C)CN([C@@H](C)CO)C(=O)c2cc(NC(=O)Nc3ccc4c(c3)OCO4)ccc2O1	0.6	-1.2	2.3	-0.4	4.2	x	x
Cc1ccc2c(c1)-c1c(cnn1CC(=O)NCCc1ccccc1F)CO2	0.1	-2.6	-8.7	-1.8	-3.6	x	x
CCOc1ccc(CCNC(=O)c2ccccn2)cc1OCC	x	-2.9	-2.2	1.7	-1.9	x	x
O=C1NC(c2ccccc2O)Nc2ccccc21 (configuration not stated)	22.3*	-149.5	6.3	3.2	-397.1	10.9	16.9*
c1ccc2nc3c(nc2c1)OCC1CCCCN31 (configuration not stated)	16.5*	i	3.3	-3.6	i	17.9*	27.8*
COc1ccc2c(c1)CCc1cc(C(=O)O)sc1-2	55.6*	i	-3.1	0.9	i	59.0*	67.5*
O=C1/C(=C/c2cccc(F)c2)Oc2cc(O)ccc21	20.5*	-16.4	0.9	12.2	-34.0	55.9*	78.6*
